High-throughput results as filed in PubChem BioAssay.
Shown are actives, neighbours in structure and some others; about 3.8% of the full set was active somewhere.
PrP UTR inh – inhibition of PrP 5' UTR reporter expression. inhibition, % (concentration not given with the values). cell-based PrP 5' UTR mRNA reporter, plate reader. hit rate 0.35% among 340,000; in the data active = inhibition above about 52%; note: 0 = median of the neutral control wells
Mtb FBA inh – inhibits M. tuberculosis FBA enzyme; P9WQA3; purified M. tuberculosis FBA, fluorescence read-out; inhibition, % at 1 µM; hit rate 2.3% among 360,000; in the data active = inhibition above about 27%;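 note: 0% = vehicle and 100% = reference inhibitor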
Mtb hypoxia inh – Mtb hypoxia fluorescent reporter inhibition | hit rate 0.1% among 300,000 | fluorescence inhibition, % (concentration not given with the values) | M. tuberculosis hypoxia-regulated fluorescent reporter, fluorescence | AID 1159583; in the data active = fluorescence inhibition mostly above about 23%, no sharp cut-off; inactive = mostly below about 17%
PrPC TRFRET – reduces human prion protein on the cell surface; P04156; cell surface PrPC, TR-FRET read-out; inhibition, % at 13.8 µM; hit rate 0.43% among 370,000; AID 720596; in the data active = inhibition above about 24%; note: 0% = median of the test wells and 100% = reference compound wells
Yp Topo-I inh – blocks Yersinia pestis topoisomerase I activity; Y. pestis Topo-I cleavage product accumulation, plate reader; activity, % at 10 µM; hit rate 0.064% among 360,000; AID 504884; in the data active = activity above about 50%, passing the limit was not always enough
GDH-TPI counter – GDH-TPI coupled enzyme inhibition counter-screen | GDH-TPI coupled enzyme counterscreen, NADH absorbance | inhibition, % at 4.8 µM | hit rate 1.2% among 360,000; in the data active = inhibition above about 30%;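 note: 0% = DMSO wells and 100% = wells lacking the enzyme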
PrPC TRFRET cf – confirmation of inhibitors of cell surface human prion protein | shares compounds with PrPC TRFRET | cell surface PrPC level, TR-FRET | inhibition, % at 13.8 µM | hit rate 65% among 1,500; in the data active = inhibition above about 25%
LD9 cytotox – counter-screen for PrPc inhibitors: cytotoxicity in LD9 cells | shares compounds with PrPC TRFRET | luminescence viability | inhibition, % at 13.8 µM | hit rate 29% among 1,500; in the data active = inhibition above about 9.5%
An asterisk follows results filed as active; · = no result shown.

SMILES | PrP UTR inh | Mtb FBA inh | Mtb hypoxia inh | PrPC TRFRET | Yp Topo-I inh | GDH-TPI counter | PrPC TRFRET cf | LD9 cytotox
C=CCOc1ccc(C2NC(=S)NC(C)=C2C(=O)c2ccccc2)cc1OC (stereo unspecified) | -4 | -1 | -1 | 43* | -1 | 24 | 50* | -5
COc1ccc(NS(=O)(=O)c2ccc(-c3cnc(C4CC4)o3)cc2)cc1OC | -31 | 2 | 1 | 32* | 3 | 1 | 21 | 23*
Cc1nc(N)sc1C(=O)NN=Cc1ccccc1[N+](=O)[O-] | · | · | -3 | · | · | · | · | ·
S=c1[nH]nc(-c2cccc(Br)c2)o1 | -15 | 20 | 21 | 25* | 4 | 8 | 36* | -3
N#CCC(=O)NN=Cc1ccc(OC2CSC2)cc1 | · | · | 3 | · | · | · | · | ·
CC(C)Cc1nc(C(N)=O)c2[nH]c(=O)n(-c3ccc(F)cc3)c2n1 | 6 | 10 | 6 | 9 | -1 | 2 | · | ·
Cc1ccsc1C(=CCCN1CCCC(C(=O)O)C1)c1sccc1C (stereo unspecified) | · | · | -2 | · | · | · | · | ·
CCCNC(=O)CSc1nc(COc2ccccc2)nc2ccccc12 | -24 | -2 | 3 | 29* | 25 | 1 | 41* | -3
O=C1C(Cc2ccccc2)NCC=CCC(c2ccc(Cl)cc2)N1Cc1ccccc1 (stereo unspecified) | · | · | 9 | · | · | · | · | ·
Cc1cccc2c(=O)c(-c3ccc4c(c3)OCO4)c(NC(=O)c3ccco3)oc12 | -25 | -1 | -1 | 63* | -7 | 6 | 67* | -7
CC(=O)N1c2ccc(S(=O)(=O)N3CCCC(C(=O)Nc4ccc(F)cc4)C3)cc2CC1C (stereo unspecified) | -2 | 4 | 9 | 35* | 15 | 5 | 39* | 16*
CCn1c(SCC(=O)Nc2ccccc2)nnc1-c1cccs1 | 2 | 5 | 1 | -8 | 7 | 6 | · | ·
CCOC(=O)c1sc2ncnc(NCc3ccco3)c2c1C | 3 | 17 | · | 24* | 1 | -4 | 18 | 15*
COc1ccc(-c2cc(=O)oc3c(C)c(O)ccc23)cc1 | 3 | 24 | 7 | -14 | -2 | 15 | · | ·
CC(C)CC1COCCS(=O)(=O)N1Cc1ccc(Cl)c(Cl)c1 (stereo unspecified) | · | · | 0 | · | · | · | · | ·
CCOC(=O)CSc1nc(-c2ccccc2)nc2ccc(F)cc12 | -6 | -1 | 0 | 26* | 7 | 11 | 105* | 5
COc1ccc(C(CC(=O)O)NC(=O)c2sc3ccccc3c2Cl)cc1 (stereo unspecified) | -16 | -2 | 14 | 34* | 3 | 8 | 38* | -4
S=c1nc(-c2ccccc2)n(CCCn2ccnc2)c2c1CCCC2 | -9 | 1 | 1 | 47* | -8 | 41* | 46* | -2
CCCCCC(=O)Nc1cccc(C2=NOC3(C2)CC(C(N)=O)N(C(=O)Cc2ccc([N+](=O)[O-])cc2)C3)c1 (stereo unspecified) | · | · | 4 | · | · | · | · | ·
Cc1cccc(NC(=O)/C(C#N)=C/c2ccc[nH]2)c1C | -22 | -2 | 15 | -13 | -5 | 25 | · | ·
CCOCCCn1c(=N)c(S(=O)(=O)c2ccc(C)cc2)cc2c(=O)n3cc(C)ccc3nc21 | -6 | 8 | -4 | -10 | 8 | 3 | · | ·
O=C(Nc1ccc(N2CCOCC2)cc1)c1cc2c(s1)CCCCC2 | -22 | -1 | 20 | 25* | 3 | 2 | 12 | 12*
Cc1ccc(-n2c(-c3ccc(Br)cc3)c[n+]3c2CCc2ccc4cccnc4c2-3)cc1 | -15 | 6 | · | 25* | 43 | -2 | 31* | 46*
C(=NN1CCN(c2ccccn2)CC1)c1ccco1 | · | · | -1 | · | · | · | · | ·
COc1ccc(C)cc1CN1C(=O)c2ccccc2C1=O | -10 | -2 | 12 | 28* | 4 | -12 | -4 | -5
COc1ccc(CC(NC(C)=O)C(=O)NC2CCN(c3nc(C)cc(C)c3C#N)CC2)c(OC)c1 (stereo unspecified) | -16 | 25 | · | -4 | -1 | 7 | · | ·
CCn1c(NCc2cccs2)nc2ccccc21 | -2 | 1 | · | 6 | -7 | 9 | · | ·
